Whole data set: some 16,000 sequences, median “rpm ratio (pull-down/input)” near 0.94, cut for the highest 2% near 1.7. This is one part of a sample in which the highest values are shown more often than they occur.

The record followed here is article PMC12820563, “FoxP3 forms a head-to-head dimer in vivo and stabilizes its multimerization on adjacent microsatellites”.

In the assay the target is T1, MBP-FoxP1dN (Mus musculus, UniProt P58462 326-579).
T1 sequence: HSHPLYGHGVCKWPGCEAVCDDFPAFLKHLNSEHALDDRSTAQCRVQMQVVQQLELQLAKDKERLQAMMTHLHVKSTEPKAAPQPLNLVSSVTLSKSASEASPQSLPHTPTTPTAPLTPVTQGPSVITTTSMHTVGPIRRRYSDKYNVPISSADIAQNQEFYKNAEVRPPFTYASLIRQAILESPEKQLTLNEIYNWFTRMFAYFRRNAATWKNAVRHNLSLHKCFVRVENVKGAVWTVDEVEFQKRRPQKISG
Kind of assay: PD-seq (MBP pull-down with sequencing); 20 mM Tris-HCl pH 7.5, 100 mM NaCl, 1.5 mM MgCl2, 0.4 uM protein, 0.1 uM dsDNA library, 30 min, room temperature, amylose pull-down; high values mean tight binding. To be noted: protein: recombinant; tags: His6-MBP; chain copies: 2; dsDNA, one strand shown. In outline: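 E. coli-expressed mouse FoxP3 or FoxP1 fragment, N-terminus removed and tagged with His6-MBP, was used at 0.4 µM against 0.1 µM of a Klenow-filled degenerate double-stranded DNA library. After 30 min at room temperature in Tris pH 7.5 buffer with NaCl and MgCl2, complexes were pulled down on amylose resin and washed three times. Binding is pull-down over input reads-per-million enrichment from pooled replicates of the proteinase K-released, PCR-barcoded, Illumina-sequenced DNA.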
Take “GATGATTGTTCTCCCAGCTGATGAATTATATTTTTCGAGTAAACAAATTTTCCTAATCTTTCTGTTCAAGCGCCATCTAC”: the binding signal is 1.61 RPM ratio (pull-down/input). Regarding “GATGATTGTTCTCCCAGCTGATGAATTTTTTTACTCGAGTAAACAAATTTTCCTAATCTTTCTGTTCAAGCGCCATCTAC”, the binding signal was 0.958 RPM ratio (pull-down/input). For “GATGATTGTTCTCCCAGCTGATGAATTTTTTGGGTCGAGTAAACAAATTTTCCTAATCTTTCTGTTCAAGCGCCATCTAC”, the binding signal was 0.836 RPM ratio (pull-down/input). With “GATGATTGTTCTCCCAGCTGATGAATTTGCAGCATCGAGTAAACAAATTTTCCTAATCTTTCTGTTCAAGCGCCATCTAC” the figure was 1.09 RPM ratio (pull-down/input); with “GATGATTGTTCTCCCAGCTGATGAATTGTTCCTGTCGAGTAAACAAATTTTCCTAATCTTTCTGTTCAAGCGCCATCTAC”, 0.999 RPM ratio (pull-down/input). Consider “GATGATTGTTCTCCCAGCTGATGAATTTCAGGTATCGAGTAAACAAATTTTCCTAATCTTTCTGTTCAAGCGCCATCTAC”, for which the binding signal is 0.919 RPM ratio (pull-down/input). On to “GATGATTGTTCTCCCAGCTGATGAATTTCTACATTCGAGTAAACAAATTTTCCTAATCTTTCTGTTCAAGCGCCATCTAC”, for which the binding signal was 0.939 RPM ratio (pull-down/input). For “GATGATTGTTCTCCCAGCTGATGAATTATTCTTATCGAGTAAACAAATTTTCCTAATCTTTCTGTTCAAGCGCCATCTAC”, the binding signal is 1.08 RPM ratio (pull-down/input). Then “GATGATTGTTCTCCCAGCTGATGAATTAAACAGGTCGAGTAAACAAATTTTCCTAATCTTTCTGTTCAAGCGCCATCTAC”, with 1.21 RPM ratio (pull-down/input); and “GATGATTGTTCTCCCAGCTGATGAATTTACAAAATCGAGTAAACAAATTTTCCTAATCTTTCTGTTCAAGCGCCATCTAC”, with 1.74 RPM ratio (pull-down/input). With “GATGATTGTTCTCCCAGCTGATGAATTGAATTGATCGAGTAAACAAATTTTCCTAATCTTTCTGTTCAAGCGCCATCTAC” the figure was 0.941 RPM ratio (pull-down/input); with “GATGATTGTTCTCCCAGCTGATGAATTTATTGTTTCGAGTAAACAAATTTTCCTAATCTTTCTGTTCAAGCGCCATCTAC”, 2.09 RPM ratio (pull-down/input). Then “GATGATTGTTCTCCCAGCTGATGAATTCTTCTGATCGAGTAAACAAATTTTCCTAATCTTTCTGTTCAAGCGCCATCTAC”, with 0.96 RPM ratio (pull-down/input). For “GATGATTGTTCTCCCAGCTGATGAATTTTAGCGCTCGAGTAAACAAATTTTCCTAATCTTTCTGTTCAAGCGCCATCTAC”, the binding signal is 0.826 RPM ratio (pull-down/input).

For “GATGATTGTTCTCCCAGCTGATGAATTATTGCCATCGAGTAAACAAATTTTCCTAATCTTTCTGTTCAAGCGCCATCTAC”, the binding signal was 1.24 RPM ratio (pull-down/input). Turning to “GATGATTGTTCTCCCAGCTGATGAATTTTTATCATCGAGTAAACAAATTTTCCTAATCTTTCTGTTCAAGCGCCATCTAC”, the binding signal was 1.36 RPM ratio (pull-down/input).

Regarding “GATGATTGTTCTCCCAGCTGATGAATTGTTGTTCTCGAGTAAACAAATTTTCCTAATCTTTCTGTTCAAGCGCCATCTAC”, the binding signal is 2.58 RPM ratio (pull-down/input). With “GATGATTGTTCTCCCAGCTGATGAATTACTTTGCTCGAGTAAACAAATTTTCCTAATCTTTCTGTTCAAGCGCCATCTAC” the figure was 1.02 RPM ratio (pull-down/input). For the sequence “GATGATTGTTCTCCCAGCTGATGAATTGGTGTTGTCGAGTAAACAAATTTTCCTAATCTTTCTGTTCAAGCGCCATCTAC”, the binding signal was 2.78 RPM ratio (pull-down/input). Then “GATGATTGTTCTCCCAGCTGATGAATTGACAGGATCGAGTAAACAAATTTTCCTAATCTTTCTGTTCAAGCGCCATCTAC”, with 1.1 RPM ratio (pull-down/input); and “GATGATTGTTCTCCCAGCTGATGAATTACTATAATCGAGTAAACAAATTTTCCTAATCTTTCTGTTCAAGCGCCATCTAC”, with 1.27 RPM ratio (pull-down/input). In the case of “GATGATTGTTCTCCCAGCTGATGAATTATGACCTTCGAGTAAACAAATTTTCCTAATCTTTCTGTTCAAGCGCCATCTAC”, the binding signal was 0.925 RPM ratio (pull-down/input). Then “GATGATTGTTCTCCCAGCTGATGAATTTACCCCGTCGAGTAAACAAATTTTCCTAATCTTTCTGTTCAAGCGCCATCTAC”, with 1.07 RPM ratio (pull-down/input); and “GATGATTGTTCTCCCAGCTGATGAATTGCTTATATCGAGTAAACAAATTTTCCTAATCTTTCTGTTCAAGCGCCATCTAC”, with 1.34 RPM ratio (pull-down/input); and “GATGATTGTTCTCCCAGCTGATGAATTCGTCGTGTCGAGTAAACAAATTTTCCTAATCTTTCTGTTCAAGCGCCATCTAC”, with 0.922 RPM ratio (pull-down/input). With “GATGATTGTTCTCCCAGCTGATGAATTTAAAACATCGAGTAAACAAATTTTCCTAATCTTTCTGTTCAAGCGCCATCTAC” the figure was 1.37 RPM ratio (pull-down/input); with “GATGATTGTTCTCCCAGCTGATGAATTTCCTATGTCGAGTAAACAAATTTTCCTAATCTTTCTGTTCAAGCGCCATCTAC”, 0.811 RPM ratio (pull-down/input). Then “GATGATTGTTCTCCCAGCTGATGAATTAAAACAATCGAGTAAACAAATTTTCCTAATCTTTCTGTTCAAGCGCCATCTAC”, with 2 RPM ratio (pull-down/input); and “GATGATTGTTCTCCCAGCTGATGAATTTTATTTATCGAGTAAACAAATTTTCCTAATCTTTCTGTTCAAGCGCCATCTAC”, with 2.95 RPM ratio (pull-down/input); and “GATGATTGTTCTCCCAGCTGATGAATTTCAACATTCGAGTAAACAAATTTTCCTAATCTTTCTGTTCAAGCGCCATCTAC”, with 0.964 RPM ratio (pull-down/input). “GATGATTGTTCTCCCAGCTGATGAATTCCTAGGTTCGAGTAAACAAATTTTCCTAATCTTTCTGTTCAAGCGCCATCTAC”: the binding signal is 0.762 RPM ratio (pull-down/input).

For “GATGATTGTTCTCCCAGCTGATGAATTTCAAACATCGAGTAAACAAATTTTCCTAATCTTTCTGTTCAAGCGCCATCTAC”, the binding signal was 1.18 RPM ratio (pull-down/input).
